Key:
Assay in all cases: PBM binding z-score (relative to random genomic background probes); higher = stronger binding; sequences stand for … in GC…GCGATTGACAGCGTAGAATGAAGG
[1] = test system: PPARg:RXRa DBDmut IVT, anti-RXR (DBD mutation: RXRa K156A/R161A, NR concentration 270 nM, RXRa partner concentration 90 nM)
Summary of the method: (§1)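 Antibodies against each partner of ligand-free nuclear receptor dimers (one per run) detected binding on custom Agilent 4×180K protein-binding microarrays after 1 h incubation. The double-stranded probes had 34-nt variable regions carrying direct-repeat seeds, single-nucleotide variants, half-site ablations and random human genomic background sequences. Binding z-scores, from regression-normalized fluorescence, use the random background probes as reference.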

[2] = test system: PPARg:RXRa IVT, anti-PPARg (NR concentration 270 nM, RXRa partner concentration 90 nM)
Summary of the method: as §1

[3] = test system: PPARg DBDmut IVT, anti-PPARg (DBD mutation: PPARg1 K132A/R137A, NR concentration 270 nM)
Summary of the method: as §1

[4] = test system: PPARg homodimer (NR concentration 180 nM)
Summary of the method: as §1

[5] = test system: PXR:RXRa (NR concentration 270 nM, RXRa partner concentration 90 nM)
Summary of the method: as §1

[6] = test system: PXR homodimer (NR concentration 270 nM)
Summary of the method: as §1

[7] = test system: RARa:RXR (NR concentration 270 nM, RXRa partner concentration 90 nM)
Summary of the method: as §1

[8] = test system: RARa homodimer (NR concentration 270 nM)
Summary of the method: as §1

[9] = test system: RARb:RXRa (NR concentration 270 nM, RXRa partner concentration 90 nM)
Summary of the method: as §1

Row | Sequence | PBM binding z-score [1] | PBM binding z-score [2] | PBM binding z-score [3] | PBM binding z-score [4] | PBM binding z-score [5] | PBM binding z-score [6] | PBM binding z-score [7] | PBM binding z-score [8] | PBM binding z-score [9]
1 | CGAACTAGGTCACCAGGACAGTAAAGAGGTTGGA | 8.12 | 8.87 | 5.2 | 2.63 | 1.66 | 0.231 | 2.62 | 0.29 | 4.12
2 | CGAACTAGGTCAAAGGCCAGTGAAAGGCGACGTA | 7.82 | 8.38 | 0.408 | 1.42 | 1.79 | -0.54 | 3.18 | -0.426 | 3.87
3 | ATATGTAGGTTAGGGTCATTCATAAAGTAGGGAA | 6.2 | 7.14 | 4.07 | 4.85 | 4.73 | 2.83 | 4.99 | 2.19 | 3.63
4 | ATATGTAGGTTAGGGTCATTTAGAAAGTAGGGAA | 6.56 | 6.66 | 2.64 | 3.47 | 4.23 | 1.89 | 4.82 | 1.85 | 3.33
5 | ATATGTAGGTTAGGGTCCTTCAGAAAGTAGGGAA | 6.21 | 6.11 | 1.93 | 1.37 | 0.573 | 0.477 | 0.72 | 0.953 | 1.03
6 | CGAACTAGGTCCCCAGGACAGTGAAGAGGTTGGA | 3.03 | 2.5 | -1.06 | -0.774 | -0.741 | -0.316 | -0.649 | -0.996 | 0.0236
7 | CGAACTAGGTCACCAGGACACTGAAGAGGTTGGA | 8.03 | 8.93 | 1.04 | 1.58 | 2.02 | 0.353 | 2.73 | 0.625 | 4.22
8 | CGAACTAGGTCAAAGGACTGTGAAAGGCGACGTA | 8.23 | 8 | 0.977 | 1.41 | 0.827 | -0.596 | 1.86 | -0.095 | 3.58
9 | ATATGTAGGTTAGGGTTATTCAGAAAGTAGGGAA | 6.88 | 6.54 | 2.32 | 2.77 | 2.33 | 1.31 | 2.55 | 1.94 | 1.57
10 | CTAACTAGGTCACCAGGACAGTGAAGAGGTTGGA | 8.89 | 9.08 | -0.261 | 1.88 | 1.42 | 0.375 | 2.8 | 0.69 | 4.28
11 | CGAGCTAGGTCACCAGGACAGTGAAGAGGTTGGA | 3.94 | 4.43 | -1.08 | 1.48 | 1.35 | -0.379 | 2.36 | 0.327 | 4.16
12 | CGAACTAGGTCACCAGGACAGTGATGAGGTTGGA | 7.98 | 8.61 | 0.614 | 2.34 | 1.5 | 0.423 | 2.69 | 0.546 | 4.16
13 | CGAACTAGGTCAAAGGACAGCGAAAGGCGACGTA | 8.31 | 8.46 | 0.805 | 1.59 | 1.22 | -0.642 | 2.66 | 0.165 | 3.93
14 | ATAAGTAGGTTAGGGTCATTCAGAAAGTAGGGAA | 6.82 | 6.77 | 2.11 | 3.79 | 4.78 | 3.26 | 5.36 | 2.72 | 3.63
15 | CGAACTAGGTCAAAGGACAGTGATAGGCGACGTA | 8.07 | 8.07 | 0.359 | 1.45 | 1.14 | -0.148 | 2.05 | 0.153 | 3.95
16 | CGAACTAGCTCAAAGGACAGTGAAAGGCGACGTA | -0.134 | -0.285 | -0.415 | 0.163 | -0.639 | -0.457 | -0.276 | 0.225 | 0.694
17 | ATATGTAGGTTAGGGTCATTCGGAAAGTAGGGAA | 6.55 | 6.85 | 4.65 | 3.85 | 4.53 | 1.88 | 4.88 | 2.27 | 3.43
18 | CGAACTACGTCACCAGGACAGTGAAGAGGTTGGA | 0.112 | 0.232 | -0.216 | 0.245 | -0.245 | -0.301 | 0.0876 | -0.285 | -0.125
19 | ATATGTAGTTTAGGGTCATTCAGAAAGTAGGGAA | 1.43 | 2.8 | 1.5 | 2.89 | 4.68 | 1.83 | 5.48 | 1.75 | 3.42
20 | CGAACTTGGTCAAAGGACAGTGAAAGGCGACGTA | 0.58 | 1.75 | -0.436 | 0.499 | -0.152 | -0.326 | 0.232 | -0.498 | 1.83
21 | CGAACTAGGTCAAAAGACAGTGAAAGGCGACGTA | 7.84 | 7.79 | 0.23 | 0.576 | 0.624 | -0.275 | 1.45 | -0.196 | 3.17
22 | ATATGTATGTTAGGGTCATTCAGAAAGTAGGGAA | 2.61 | 3.27 | 2.23 | 2.64 | 4.24 | 1.37 | 4.82 | 1.45 | 3.15
23 | CGAACTTGGTCACCAGGACAGTGAAGAGGTTGGA | 1.74 | 2.17 | -0.841 | 0.157 | -0.0595 | -0.183 | 0.344 | -0.448 | 1.38
24 | ATATGTAGGTTAGGGTCGTTCAGAAAGTAGGGAA | 6.06 | 6.47 | 2.98 | 2.38 | 2.11 | 1.67 | 2.37 | 1.51 | 1.92
25 | CGAACTAGGTCAAAGGACAGTGTAAGGCGACGTA | 7.92 | 7.95 | -0.12 | 0.849 | 1.19 | -0.0737 | 2.22 | 0.371 | 3.91
26 | CGAACTAGGTCATAGGACAGTGAAAGGCGACGTA | 7.81 | 8.5 | 0.801 | 1.9 | 1.2 | -0.212 | 2.17 | 0.173 | 3.5

Row | Sequence | PBM binding z-score [1] | PBM binding z-score [2] | PBM binding z-score [3] | PBM binding z-score [4] | PBM binding z-score [5] | PBM binding z-score [6] | PBM binding z-score [7] | PBM binding z-score [8] | PBM binding z-score [9]
27 | ATATGTAGGTTAGGGTCATACAGAAAGTAGGGAA | 6.63 | 6.88 | 2.42 | 2.62 | 4.21 | 1.46 | 5.03 | 1.3 | 3.53
28 | CGAACTAGGTCAAAGGACCGTGAAAGGCGACGTA | 7.75 | 8.21 | 0.0403 | 0.811 | 0.907 | -0.51 | 1.44 | -0.512 | 3.69
29 | CGAACTAGGTCACCAGGAAAGTGAAGAGGTTGGA | 8.65 | 8.74 | 0.796 | 2.05 | 1.48 | -0.0939 | 2.37 | 0.814 | 4.29
30 | CGAACTAGGTCAGCAGGACAGTGAAGAGGTTGGA | 7.67 | 7.57 | 0.821 | 0.528 | 0.361 | -0.536 | 0.95 | -0.352 | 3.61
31 | ATATGTAGGTTAGGGTCATTCACAAAGTAGGGAA | 6.56 | 6.82 | 1.75 | 2.3 | 4.57 | 2.17 | 4.83 | 2.07 | 3.49
32 | ATATGCAGGTTAGGGTCATTCAGAAAGTAGGGAA | 2.72 | 3.16 | 1.24 | 2.85 | 4.28 | 1.51 | 4.9 | 1.16 | 3.4
33 | CGCACTAGGTCAAAGGACAGTGAAAGGCGACGTA | 7.3 | 8.16 | 0.801 | 0.993 | 1.27 | 0.0363 | 2.25 | 0.165 | 3.84
34 | CGAACTAGGACACCAGGACAGTGAAGAGGTTGGA | 6.02 | 5.32 | -0.0745 | 0.381 | -0.661 | -0.233 | -0.0962 | 0.279 | 0.552
35 | CGAACTAGGTCACCATGACAGTGAAGAGGTTGGA | 7.11 | 8.4 | 1.33 | 1.97 | 1.4 | -0.124 | 2.42 | 0.707 | 4.23
36 | CGACCTAGGTCAAAGGACAGTGAAAGGCGACGTA | 3.69 | 4 | -0.949 | 1.74 | 1.42 | -0.567 | 2.9 | -0.132 | 4.05
37 | CGAACTAGGTCACCAGCACAGTGAAGAGGTTGGA | 8.34 | 8.76 | 0.181 | 1.79 | 1.41 | 0.0792 | 2.39 | 0.262 | 4.11
38 | ATATGTAGGGTAGGGTCATTCAGAAAGTAGGGAA | 6.28 | 5.96 | 4.11 | 2.93 | 4.39 | 2.67 | 4.44 | 2.33 | 3.21
39 | CCAACTAGGTCACCAGGACAGTGAAGAGGTTGGA | 7.98 | 8.26 | 1.95 | 2.72 | 1.52 | 0.124 | 2.69 | 1.44 | 4.36
40 | CGAACTAGGTCACCAGGACAGTGAGGAGGTTGGA | 8.37 | 8.24 | -0.39 | 1.56 | 0.988 | -0.539 | 1.93 | 0.16 | 4.16
41 | CGAACTAGGTCAAAGGAGAGTGAAAGGCGACGTA | 8.02 | 7.99 | 0.59 | 0.681 | 1.1 | -0.124 | 1.85 | -0.114 | 3.65
42 | CGAACTAGGTCAAAGGACAATGAAAGGCGACGTA | 7.79 | 8.35 | 0.575 | 1.69 | 1.5 | 0.00867 | 2.52 | 0.325 | 3.85
43 | CGAACTCGGTCACCAGGACAGTGAAGAGGTTGGA | 4.23 | 3.87 | -0.647 | 0.233 | 0.0316 | -0.302 | 0.493 | -0.227 | 2.69
44 | ATATGTAGGTTAGGGTCATTCCGAAAGTAGGGAA | 6.18 | 6.86 | 1.28 | 2.67 | 4.29 | 1.79 | 4.8 | 1.82 | 3.43
45 | CGAACTAGGTCACCACGACAGTGAAGAGGTTGGA | 8.39 | 9 | 4.26 | 2.32 | 1.46 | -0.289 | 2.78 | 0.591 | 4.21
46 | ATATATAGGTTAGGGTCATTCAGAAAGTAGGGAA | 6.92 | 6.72 | 2.87 | 4.26 | 4.79 | 2.81 | 5.43 | 2.83 | 3.58
47 | CGAACTAGGCCACCAGGACAGTGAAGAGGTTGGA | 6.89 | 6.5 | -0.0856 | -0.263 | -0.874 | -0.217 | -0.512 | -0.684 | 0.821
48 | CGAACTAGGTCACCAGTACAGTGAAGAGGTTGGA | 8.41 | 8.76 | 1.75 | 2.54 | 1.59 | -0.139 | 2.65 | 0.527 | 3.98
49 | ATATGTAGGTTATGGTCATTCAGAAAGTAGGGAA | 6.83 | 6.63 | 2 | 1.64 | 0.998 | 0.449 | 1.17 | 1.24 | 1.4
50 | CGAACTAGGTCAAAGGACAGTGACAGGCGACGTA | 8.32 | 8.4 | 1.51 | 1.78 | 1.3 | 0.0588 | 2.47 | 0.339 | 4.01
51 | CGAACTAGGTCACCAGGCCAGTGAAGAGGTTGGA | 8.23 | 8.8 | 0.89 | 2.25 | 1.18 | -0.53 | 2.73 | -0.334 | 4.22
52 | ATATGTAGGTTAAGGTCATTCAGAAAGTAGGGAA | 7.09 | 7.46 | 2.29 | 3.37 | 4.99 | 3.21 | 4.73 | 2.27 | 4.35
